Drawing on PubChem BioAssay (EPA / NIEHS), this text covers outcome and AC50 for 40 molecules.

SMILES strings stand for the structures. “And” between values parts separate entries of the source, which are not always exact repeats. Equal values may be shown once. Records with an inconclusive call do not appear. The source made the active and inactive calls. Rule for the calls: active = hit-call score of the fitted dose curve at least 0.9, where 1 is the maximum; inconclusive = response in the unintended direction; inactive = score below 0.9.

The test in a line: Tanguay_ZF_120hpf_TR_legacy: (Legacy) Oregon State University Tanguay Lab 120 Hour Post-fertilization zebrafish Assay for Touch Response (AID 2283667). The protocol:
Tanguay_ZF_120hpf_legacy is a whole embryo, multiplexed endpoint assay using zebrafish larvae exposed for 120 hours post fertilization on a 96-well plate.Tanguay_ZF_120hpf_TR_legacy is one of one assay component(s) measured or calculated from the Tanguay_ZF_120hpf_legacy assay. It is designed to make measurements of zebrafish development as detected with brightfield microscopy of developing zebrafish embryos.Data from the assay component Tanguay_ZF_120hpf_TR_legacy was analyzed into 1 assay endpoints. This assay endpoint, Tanguay_ZF_120hpf_TR_legacy, was analyzed in the positive analysis fitting direction relative to DMSO as the negative control and baseline of activity. Using a type of morphology reporter, gain-of-signal activity can be used to understand changes in developmentals as they relate to the whole embryo. To generalize the intended target to other relatable targets, this assay endpoint is annotated to the zebrafish development intended target family, where the subfamily is embryonic functional response.
Zebrafish husbandry: Tropical 5D wild-type adult zebrafish were housed in at an approximate density of 1000 per 100 gallon tank at the Sinnhuber Aquatic Research Laboratory, Oregon State University, Corvallis, OR. Each tank was kept at standard laboratory conditions of 28C on a 14-h light/10-h dark photoperiod in fish water consisting of reverse osmosis water supplemented with a commercially available salt (Instant Ocean). Spawning funnels were placed into the tanks the night prior, and embryos were collected and staged. […] Ten microliters of each row of dilution plate 2 was added to 2 exposure plates. The final DMSO concentration used was 0.64% (vol/vol). Thirty-two embryos were also exposed to 5uM trimethyltin chloride (positive control). Plates were sealed to prevent evaporation and foil covered to reduce light exposure and kept in a 28C incubator. Embryos were statically exposed until 120 hpf. At 24 hpf, embryos were assessed for photomotor response using a custom photomotor response analysis tool (PRAT) and for developmental toxicity endpoints (MO24: mortality at 24 hpf, DP: developmental progression, SM: spontaneous movement, and NC: notochord distortion). At 120 hpf, locomotor activity was measured using Viewpoint Zebralab and assessed for 18 endpoints. Zebrafish acquisition and analysis program (ZAAP), a custom program designed to inventory, acquire, and manage zebrafish data, was used to collect developmental endpoints as either present or absent (i.e., binary responses were recorded). If mortality occurred for an embryo (at either 24 or 120 hpf), the non-mortality endpoints were not measured.
Take `c1ccc(Nc2ccccc2)cc1`: the outcome was inactive.

Regarding `Cc1nn(C)c(Oc2ccccc2)c1C=NOCc1ccc(C(=O)OC(C)(C)C)cc1`, the result was inactive. Same read-out and setting: in the case of `CSC(=O)c1cccc2nnsc12` it was “inactive”; in that of `CCN(CC)C(=O)c1cccc(C)c1`, “inactive”.

Regarding `c1ccc2[nH]c(-c3cscn3)nc2c1`, the result was inactive. The same measure, in the same setting: the same measure for `C[C@]12C[C@H](O)[C@H]3[C@@H](CCC4=CC(=O)CC[C@@]43C)[C@@H]1CC[C@@H]2C(=O)CO`: “inactive”; for `C#CCOC(=O)[C@@H](C)Oc1ccc(Oc2ncc(Cl)cc2F)cc1`: “inactive”; for `S=C(S)NCCNC(=S)S.[Mn+2].[S-]C([S-])=NCCN=C([S-])[S-].[Zn+2]`: “inactive”. Broadly, the AC50 is the concentration at which the activity in the assay is half-maximal. In the case of `N[C@@H](Cc1cc(I)c(Oc2ccc(O)c(I)c2)c(I)c1)C(=O)O`, the concentration at half-maximal activity (AC50) was 7.63 µM (active). In the case of `O=C(O)C1(C(=O)Nc2ccc(Cl)cc2Cl)CC1`, the molecule was classed as inactive. The same measure, in the same setting: the same measure for `CC(C)(C)[C@@H](O)[C@@H](Cc1ccc(Cl)cc1)n1cncn1`: “inactive”. The same measure, in the same setting: the same measure for `C[C@]12CC[C@@H]3c4ccc(O)cc4C[C@@H](CCCCCCCCCS(=O)CCCC(F)(F)C(F)(F)F)[C@H]3[C@@H]1CC[C@@H]2O` (stereo not given in full): “inactive”. Still for that read-out and setting: the same measure for `OB(O)O`: “inactive”; for `CC(=O)[C@H]1CC[C@H]2[C@@H]3CCC4=CC(=O)CC[C@]4(C)[C@H]3CC[C@]12C`: “inactive”; for `CCN(Cc1c(F)cccc1Cl)c1c([N+](=O)[O-])cc(C(F)(F)F)cc1[N+](=O)[O-]`: “inactive”. Turning to `N#CSCSc1nc2ccccc2s1`, the outcome was inactive. Same read-out and setting: the same measure for `COC(=O)CSc1cc(N=c2sc(=O)n3n2CCCC3)c(F)cc1Cl`: “inactive”; for `CCOC(=O)COc1cc(-n2ncc(C(F)(F)F)c(C)c2=O)c(F)cc1Cl`: “inactive”; for `COc1c(Cl)ccc(Cl)c1C(=O)O`: “inactive”. Same read-out and setting: the same measure for `CCOC(=O)C(C)Oc1ccc(Oc2cnc3cc(Cl)ccc3n2)cc1` (stereo not given): “inactive”; for `CCC(C)OC(=O)N1CCCCC1CCO` (stereo not given): “inactive”; for `CCOC(=O)NCCOc1ccc(Oc2ccccc2)cc1`: “inactive”. As to `CCCOC(=O)NCCCN(C)C`, the molecule was called inactive. On to `CCCCC(CC)CN1C(=O)C2C3C=CC(C3)C2C1=O` (stereo not given), for which the molecule was classed as inactive. Still for that read-out and setting: in the case of `O=C(O)c1ccccc1` it was “inactive”; in that of `CCNc1nc(N)nc(Cl)n1`, “inactive”; in that of `CCCCOC(=O)C(C)Oc1ccc(Oc2ccc(C(F)(F)F)cn2)cc1` (stereo not given), “inactive”. Same read-out and setting: the same measure for `CN(C)C(=O)Nc1ccc(Cl)c(Cl)c1`: “inactive”; for `CCCCOCCOCCOCc1cc2c(cc1CCC)OCO2`: “inactive”. The same measure, in the same setting: in the case of `CCCCCOC(=O)COc1cc(N2C(=O)C3=C(CCCC3)C2=O)c(F)cc1Cl` it was “inactive”; in that of `O=C(c1ccccc1)C1CCCCC1`, “inactive”. Consider `CCCN(CCC)C(=O)SCC`, for which the outcome was inactive. Same read-out and setting: in the case of `CCOC(=O)C(C)Oc1ccc(Oc2nc3ccc(Cl)cc3o2)cc1` (stereo not given) it was “inactive”. In the case of `COCCO`, the result was inactive. On the same count and under the same terms, the same measure for `COC(=O)c1ccccc1C(=O)O`: “inactive”. Turning to `CC(C)(c1ccc(O)cc1)c1ccc(O)cc1`, the AC50 was 47.4 µM (active) and 24.4 µM (active) and 46 µM (active). With `CCCN(CCC)c1c([N+](=O)[O-])cc(C(F)(F)F)c(N)c1[N+](=O)[O-]`, the call was inactive. Same read-out and setting: the same measure for `CCCCCCC(C)OC(=O)COc1nc(F)c(Cl)c(N)c1Cl` (stereo not given): “inactive”; for `CCSC(=O)N(CC(C)C)CC(C)C`: “inactive”; for `C=CCOC(Cn1ccnc1)c1ccc(Cl)cc1Cl` (stereo not given): “inactive”.
